A short description of assay [1]: qHTS assay to identify small molecule agonists of the vitamin D receptor (VDR) signaling pathway - cell viability counter screen (AID 743224). Further: nearly all actives have a fitted effect of over 50% in size. Further: potency means the concentration at half of the fitted maximal effect. In short, it runs like this: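 Viability is measured in the same wells as the VDR-bla reporter assay: after 16 h compound treatment and 2 h substrate loading, CellTiter-Glo is added and luminescence read 30 min later.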
(In general: In qHTS, concentration-response curves come from the screen itself.)

Assay [2] in a line: qHTS assay to identify small molecule antagonists of the vitamin D receptor (VDR) signaling pathway - cell viability counter screen (AID 743225). Further: nearly all actives have a fitted effect of over 50% in size. Further: potency means the concentration at half of the fitted maximal effect. The procedure, abridged: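 Same-well multiplex: following 16 h treatment of HEK 293T cells carrying a UAS-driven beta-lactamase reporter with compound and agonist (3 nM final), and a 2 h FRET substrate step, CellTiter-Glo was added and luminescence read after 30 min.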

Assay [3] can be described thus: qHTS assay to identify small molecule agonists of the NFkB signaling pathway (AID 1159509; active means well fitted curve in the direction sought with a large enough effect in the signal ratio in the repeat runs, not every such curve was filed as active; the % refers to the signal ratio; further: series mostly up to about 61 µM). In short, it runs like this:
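NFkB-bla ME-180 cells with a beta-lactamase reporter under an NF-kB response element were plated overnight, treated with compounds in DMSO for 5 hr at 37 C, then loaded with FRET substrate for 1.5 hr at room temperature.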

Assay [4] in a line: qHTS assay to identify small molecule agonists of the NFkB signaling pathway - cell viability counter screen (AID 1159515; calls by dose curve; further: series mostly up to about 61 µM; nearly all actives have a fitted effect of over 55% in size). In short, it runs like this:
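Multiplexed viability readout: after the 5 hr compound exposure and 1.5 hr FRET substrate step, CellTiter-Glo reagent went into the same NFkB-bla ME-180 wells; ATP luminescence was measured after 30 min at room temperature.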

The nature of assay [5]: qHTS assay to identify small molecule agonists of the endoplasmic reticulum stress response signaling pathway (AID 1159516; active means well fitted activation curve with a large enough effect in the signal ratio in the repeat runs, not every such curve was filed as active; the % refers to the signal ratio). The procedure, abridged: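 Tox21 10K library screened in quantitative HTS format on ESRE-bla HeLa cells, a beta-lactamase reporter under ER stress response element control; 5 hr treatment, FRET read.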
The nature of assay [6]: qHTS assay to identify small molecule agonists of the endoplasmic reticulum stress response signaling pathway - cell viability counter screen (AID 1159517; calls by dose curve; further: series mostly up to about 61 µM; nearly all actives have a fitted effect of over 50% in size). In short, it runs like this:
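Luminescence readout: CellTiter-Glo, 30 min RT, same wells as the ESRE-bla reporter read. HeLa ESRE-bla, 1,500 cells/well, o/n 37 C; cpd 5 hr 37 C/5% CO2.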

A short description of assay [7]: qHTS assay to identify small molecule agonists of the AP-1 signaling pathway - cell viability counter screen (AID 1159525; calls by dose curve; further: nearly all actives have a fitted effect of over 55% in size). In short, it runs like this: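 ME-180 AP-1-bla, 2500 cells/well, Opti-MEM + 0.5% dialyzed FBS; overnight 37 °C; cpd 15-pt titration, 5 h 37 °C; CellTiter-Glo 30 min RT; luminescence read; normalised to TOAB and DMSO controls.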
A short description of assay [8]: qHTS assay to identify small molecule agonists of the AP-1 signaling pathway (AID 1159526; calls by dose curve).
Assay [9] is described as follows: qHTS assay to identify small molecule agonists of the RXR signaling pathway - cell viability counter screen (AID 1159529). Further: nearly all actives have a fitted effect of over 50% in size. Further: potency means the concentration at half of the fitted maximal effect. In short, it runs like this:
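Counter screen: CellTiter-Glo luminescence. Cells: RXR-alpha-UAS-bla HEK 293T. Medium: 2% charcoal-stripped FBS. Treatment: 16 h, 37 C. Reagent incubation: 30 min, RT.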

Assay [10] in a line: qHTS assay to identify small molecule antagonists of the retinoic acid receptor (RAR) signaling pathway (AID 1159552; further: nearly all actives have a fitted effect of over 50% in size; further: potency means the concentration at half of the fitted maximal effect). The procedure, abridged: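 Antagonism of retinol-induced RARE reporter activity was measured in C3RL4 cells. Exposure to compounds and 1 uM final retinol lasted 6 hr at 37 C, with luminescence as endpoint.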
Assay [11] addresses Nuclear receptor ROR-gamma (Homo sapiens) (UniProt P51449). Description: qHTS assay to identify small molecule antagonists of the retinoid-related orphan receptor gamma (ROR-gamma) signaling pathway (AID 1159521; further: nearly all actives have a fitted effect of over 50% in size; further: potency means the concentration at half of the fitted maximal effect). The procedure, abridged: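 Inducible-expression reporter assay: doxycycline (1 uM final) switched on RORγ in CHO cells bearing a ROR response element-luciferase construct, with test compounds present from 2 h beforehand. Decreased luminescence after 16 h defined antagonist activity.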

The nature of assay [12]: qHTS assay to identify small molecule antagonists of the retinoid acid receptor (RAR) signaling pathway - cell viability counter screen (AID 1159551). Further: nearly all actives have a fitted effect of over 35% in size. The procedure, abridged: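 Cytotoxicity counter screen in C3RL4 cells: 6 h compound exposure with 1 uM retinol (final), viability from cellular ATP by luminescence.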
A short description of assay [13]: qHTS assay to identify small molecule antagonists of the retinoid-related orphan receptor gamma (ROR-gamma) signaling pathway - cell viability counter screen (AID 1159520). Further: nearly all actives have a fitted effect of over 50% in size. The procedure, abridged: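 Tet-on ROR gamma CHO cells (1,000/well) were plated 4 hr, given compounds in DMSO for 2 hr at 37 C, then induced with 1 uM final doxycycline for 16 hr. Viability was read as ATP by CellTiter-Glo luminescence after 30 min.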

The target of assay [14] is Retinoic acid receptor RXR-alpha (Homo sapiens) (UniProt P19793). Description: qHTS assay to identify small molecule agonists of the RXR signaling pathway (AID 1159527; calls by dose curve; further: nearly all actives have a fitted effect of over 35% in size). In short, it runs like this: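 Compounds in DMSO were added to RXR-alpha-UAS-bla HEK 293T cells kept in 2% charcoal-stripped serum, and incubated 16 hr at 37 C with 5% CO2. Reporter signal came from a 2 hr B/G FRET substrate step.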

The nature of assay [15]: qHTS assay to identify small molecule agonists of the retinoic acid receptor (RAR) signaling pathway (AID 1159553). Further: potency means the concentration at half of the fitted maximal effect. In short, it runs like this: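 Agonist activity was scored in C3RL4 cells bearing a retinoic acid response element luciferase construct. Cells were treated with compounds for 6 hr at 37 C, and luciferase signal was measured as luminescence.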
The nature of assay [16]: qHTS assay to identify small molecule antagonists of the estrogen related receptor (ERR) signaling pathway - cell viability counter screen (AID 1224818).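 Further: series mostly up to about 46 µM; viability measured after 17.5 h of compound exposure.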 The procedure, abridged:
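Cells carrying the ERR pathway reporter were seeded and incubated for 6 hours before compound addition. After a 17.5-hour exposure at 37 C, live-cell protease activity was measured by CellTiter-Fluor fluorescence following 30 minutes of incubation.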

A short description of assay [17]: qHTS assay to identify small molecule antagonists of the estrogen related receptor (ERR) signaling pathway (AID 1224819). In short, it runs like this:
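Compounds dissolved in DMSO were pin-transferred onto ERR cells that had been plated 6 h earlier, and cells were then incubated 18 h at 37 C; signal was luciferase luminescence via One-Glo.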

Assay [18] in a line: qHTS assay to identify small molecule agonists of the estrogen related receptor (ERR) signaling pathway (AID 1224820). In short, it runs like this:
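ERR reporter cells (NTP line) plated 2,000/well, incubated 6 h at 37 C/5% CO2, then pinned with compounds in DMSO and held 18 h at 37 C. One-Glo added; luminescence read after 30 min at room temperature.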

Assay [19] deals with estrogen-related receptor alpha (ERRalpha) with PGC-1alpha coactivator, human. Description: qHTS assay to identify small molecule antagonists of the estrogen related receptor signaling pathway with the pleiotropic PPARgamma coactivator (PGC) (AID 1224821; calls by dose curve). In short, it runs like this:
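Cells engineered for PGC/ERR signalling (line from NTP) were plated 6 h at 37 C/5% CO2, then exposed to DMSO-dissolved compound for 18 h at 37 C. Luciferase activity was read by One-Glo luminescence after 30 min at room temperature.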

The nature of assay [20]: qHTS assay to identify small molecule antagonists of the estrogen related receptor signaling pathway with the pleiotropic PPARgamma coactivator (PGC) cell viability counter screen (AID 1224822; further: series mostly up to about 46 µM). The procedure, abridged: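 Seed PGC/ERR cells (2,000/well); incubate 6 h at 37 C/5% CO2; pin-transfer compounds in DMSO; incubate 17.5 h at 37 C; add CellTiter-Fluor; after 30 min read fluorescence.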

Inconclusive results are not listed. A number with no mark means an inactive call. The source made the active and inactive calls. Unless noted, the call rests on the fitted dose curve; in most records, active means well fitted curve in the direction sought with a large enough effect in the repeat runs; inconclusive means weak or mixed curves; inactive means no such curve, though single readings can be large; an effect the other way counts as inactive or inconclusive.

Retinoic acid receptor RXR-alpha (Homo sapiens), sequence (P19793 whole entry, looked up): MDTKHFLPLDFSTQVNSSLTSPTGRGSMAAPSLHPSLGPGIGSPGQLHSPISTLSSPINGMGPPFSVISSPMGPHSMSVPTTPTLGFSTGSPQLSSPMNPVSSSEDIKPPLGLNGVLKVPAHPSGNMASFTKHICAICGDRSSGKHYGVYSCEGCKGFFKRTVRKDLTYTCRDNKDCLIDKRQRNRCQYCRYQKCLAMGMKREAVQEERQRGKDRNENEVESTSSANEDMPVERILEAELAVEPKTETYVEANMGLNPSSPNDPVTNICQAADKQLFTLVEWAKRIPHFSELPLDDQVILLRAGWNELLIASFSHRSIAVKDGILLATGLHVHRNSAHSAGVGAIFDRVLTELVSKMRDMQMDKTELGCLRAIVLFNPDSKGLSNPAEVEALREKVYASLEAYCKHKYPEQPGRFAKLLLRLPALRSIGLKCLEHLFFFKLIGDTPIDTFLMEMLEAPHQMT

In the case of `C=CC(C)(C)CC(=O)OC`, the Potency entry in [1], in assay [2] and in [9] was “inactive” in each case. In addition, the compound was called inactive in assay [3], in [4], in assay [5], in assay [6], in assay [7] and in assay [8]. Also, the Potency in assay [10] was 15.4 µM (active).
`CO[C@@]12[C@H](COC(N)=O)C3=C(C(=O)C(C)=C(N)C3=O)N1C[C@@H]1N[C@@H]12`: the Potency entry in assay [2], in assay [11], in assay [9] and in [12] was “inactive” each time. In addition, the compound was classed as inactive in assay [3], in [4], in assay [5], in [6], in assay [7] and in assay [8]. In [10], the Potency is 10.6 µM (active).
Consider `CC(=O)Oc1ccc2c(c1)CC[C@@H]1[C@@H]2CC[C@]2(C)[C@@H](O)CC[C@@H]12`, for which the Potency result in assay [1], in assay [2], in [13], in assay [9] and in assay [12] was “inactive” each time. Besides, the call in [3], in [4], in assay [5], in assay [6] and in assay [8] was inactive.
Consider `C=CC(=C)CCCC(C)(C)OC(C)=O`, for which the Potency entry in assay [1], in assay [13], in assay [11], in assay [14], in [9] and in assay [12] was “inactive” throughout. For the same compound, the Potency result in assay [10] and in [15] was “inactive” throughout. Also, the compound was classed as inactive in assay [3], in assay [4], in assay [5], in [7] and in assay [8].
Take `CCCCC(CC)CNCC(CC)CCCC` (stereo not given): the Potency result in assay [1], in assay [2], in assay [13], in [11], in assay [14] and in assay [9] was “inactive” in each case. In addition, the Potency result in assay [12], in assay [10] and in assay [15] was “inactive” each time. Also, the compound was classed as inactive in assay [3], in assay [4], in [5], in assay [7] and in assay [8].
For the compound `CC[C@@H]([C@H](C)O)n1ncn(-c2ccc(N3CCN(c4ccc(OC[C@@H]5CO[C@@](Cn6cncn6)(c6ccc(F)cc6F)C5)cc4)CC3)cc2)c1=O`, the Potency entry in assay [1] and in assay [14] was “inactive” throughout. Also, the values for the Potency in assay [2], in assay [11] and in [9] were 23.9 µM (active), 0.944 µM (active) and 4.77 µM (active), respectively. For the same compound, the call in assay [3], in [4], in assay [5], in assay [6] and in [8] was inactive.
For `O=Cc1c(Cl)cccc1Cl`, the Potency result in assay [1], in assay [2], in [14], in [9], in [12] and in assay [10] was “inactive” in each case. Further, the Potency entry in [15] was “inactive”. For the same compound, the compound was classed as inactive in assay [3], in [4], in assay [5], in assay [6], in [7] and in [8].
For the compound `Cc1nc2ccccn2c(=O)c1CCN1CCC(C(=O)c2ccc(F)cc2)CC1`, the Potency result in assay [1], in assay [13], in [11], in assay [9], in assay [12] and in assay [10] was “inactive” in each case. Also, the Potency entry in assay [17] and in [19] was “inactive” in each case. In addition, the compound was called inactive in assay [3], in [4], in [5], in assay [7], in assay [8] and in assay [16]. The compound was called inactive in [18] and in assay [20].
Turning to `CC1=C(/C=C/C(C)=C\C=C\C(C)=C\C(=O)O)C(C)(C)CCC1`, the Potency result in assay [1], in [12] and in assay [10] was “inactive” throughout. For the same compound, the compound was called inactive in [3], in assay [4], in assay [6], in assay [7] and in [8]. Also, the Potency in assay [15] is 0.0686 µM (active).
In the case of `Oc1ccc(Nc2ccccc2)cc1`, in assay [1], the Potency is 54.9 µM (active). Besides, the result in assay [3], in [4], in assay [6], in [7] and in [8] was inactive. For the same compound, the Potency entry in assay [13], in assay [12] and in assay [10] was “inactive” in each case.
